Test systems include RIPK2; RIPK4; RIPK5; ROCK1; ROCK2; ROS1; S6K1; SBK1.
Common to all, as to settings: concentration: 1 μM, replicates: in singlicate; n = 1
The subject of assay [1] is RPS6KA4(Kin.Dom.1-N-terminal).
The test system of assay [2] is RPS6KA4(Kin.Dom.2-C-terminal).
The subject of assay [3] is RPS6KA5(Kin.Dom.1-N-terminal).
Assay [4] relates to RPS6KA5(Kin.Dom.2-C-terminal).
Assay [5] has as its system T1, RSK1(Kin.Dom.1-N-terminal).
T1 construct: gene RPS6KA1

In assay [6] the test system is T2, RSK1(Kin.Dom.2-C-terminal).
T2 construct: gene RPS6KA1

The test system of assay [7] is T3, RSK2(Kin.Dom.1-N-terminal).
T3 construct: gene RPS6KA3

For assay [8], the system named is T4, RSK2(Kin.Dom.2-C-terminal).
T4 construct: gene RPS6KA3

The test system of assay [9] is T5, RSK3(Kin.Dom.1-N-terminal).
T5 construct: gene RPS6KA2

The test system of assay [10] is T6, RSK3(Kin.Dom.2-C-terminal).
T6 construct: gene RPS6KA2

The test system of assay [11] is T7, RSK4(Kin.Dom.1-N-terminal).
T7 construct: gene RPS6KA6

The subject of assay [12] is T8, RSK4(Kin.Dom.2-C-terminal).
T8 construct: gene RPS6KA6
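Also: KINOMEscan kinase panel screen.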

Take `CCC(=O)c1c(-c2ccccc2)c2cc(Cl)ccc2c(=O)n1Cc1cc(S(C)(=O)=O)n(CC(F)F)n1`: the “%Inh” value is listed as 2% in the assay on RIPK2; 0% in the assay on RIPK4; 18% in the assay with RIPK5; 0% in the assay with ROCK1; 0% with ROCK2; 0% with ROS1. The “%Inh” value was 0% in assay [1]; 0% in assay [2]; 0% in assay [3]; 0% in [4]; 2% in assay [5]; 0% in assay [6]. The “%Inh” value in assay [7] came out at 5%; in assay [8], 0%; in assay [9], 0%; in [10], 0%; in assay [11], 13%; in assay [12], 1%. Further, the “%Inh” value in the assay with S6K1 and in the assay with SBK1 was 0% in each case.
As to `COc1ccc(-c2cc3c(C)nc(N)nc3n([C@H]3CC[C@H](OCCO)CC3)c2=O)cn1`, the “%Inh” value amounted to 0% in the assay with RIPK2; 0% with RIPK4; 0% with RIPK5; 0% with ROCK1; 0% in the assay on ROCK2; 9% with ROS1. Moreover, the “%Inh” value turned out to be 0% in assay [1]; 0% in [2]; 0% in assay [3]; 0% in assay [4]; 0% in assay [5]; 9% in assay [6]. The “%Inh” value is given as 0% in [7]; 0% in assay [8]; 16% in [9]; 12% in [10]; 0% in [11]; 23% in [12]. The “%Inh” value in the assay on S6K1 and in the assay on SBK1 was 0% in each case.
On to `COc1cc(OC)cc(-c2cc3cnc(N)nc3nc2NC(=O)NC(C)(C)C)c1`, for which the “%Inh” value with RIPK2, in the assay on RIPK4, in the assay on RIPK5, in the assay with ROCK1, in the assay on ROCK2 and with ROS1 was 0% each time. Further, the “%Inh” value in [1] is 16%; in assay [2] it was 0%; in assay [3], 5%; in assay [4], 0%; in assay [5], 23%; in assay [6], 0%. Further, the “%Inh” value in assay [7], in assay [8], in assay [9], in assay [10], in [11] and in assay [12] was 0% throughout. For the same compound, the “%Inh” value in the assay on S6K1 and in the assay on SBK1 was 0% in each case.
For `COc1cc2ncn(-c3cc(OCc4ccncc4)c(C(N)=O)s3)c2cc1OC` [GSK336313], the “%Inh” value is 13% in the assay on RIPK2; 22% in the assay with RIPK4; 1% with RIPK5; 0% in the assay with ROCK1; 0% in the assay with ROCK2; 28% in the assay with ROS1. Further, the “%Inh” value is given as 19% in assay [1]; 0% in assay [2]; 4% in assay [3]; 4% in assay [4]; 25% in [5]; 0% in assay [6]. For the same compound, the “%Inh” value amounted to 6% in assay [7]; 0% in assay [8]; 0% in assay [9]; 0% in assay [10]; 0% in assay [11]; 0% in assay [12]. In addition, the “%Inh” value was 0% with S6K1 and 24% in the assay on SBK1.
With `COC(=O)c1c(-c2ccccc2)c2cc(C)ccc2c(=O)n1Cc1ccccc1`, the “%Inh” value in the assay with RIPK2, in the assay on RIPK4, with RIPK5, in the assay on ROCK1, in the assay with ROCK2 and in the assay with ROS1 was 0% each time. Further, the “%Inh” value in assay [1] is listed as 0%; in assay [2] it was 0%; in assay [3], 10%; in assay [4] it was 0%; in assay [5] it was 0%; in assay [6] it was 20%. For the same compound, the “%Inh” value was determined as 0% in [7]; 0% in assay [8]; 15% in assay [9]; 15% in assay [10]; 0% in assay [11]; 22% in [12]. For the same compound, the “%Inh” value in the assay with S6K1 and in the assay on SBK1 was 0% in each case.
As for `CCCC(=O)Nc1n[nH]c2ncc(-c3cccc4ccccc34)cc12` [SB-642057], the “%Inh” value in the assay on RIPK2 stood at 28%; in the assay with RIPK4, 36%; with RIPK5, 10%; in the assay on ROCK1 it was 0%; with ROCK2 it was 3%; with ROS1, 0%. Moreover, the “%Inh” value came out at 14% in assay [1]; 0% in assay [2]; 16% in [3]; 0% in assay [4]; 26% in assay [5]; 24% in assay [6]. The “%Inh” value in assay [7] is given as 14%; in assay [8] it was 0%; in assay [9], 0%; in [10] it was 0%; in assay [11], 0%; in assay [12] it was 15%. Also, the “%Inh” value stood at 16% in the assay with S6K1 and 7% in the assay on SBK1.
Regarding `Nc1n[nH]c2ncc(-c3ccccc3)cc12` [SB-517081], the “%Inh” value with RIPK2 was determined as 18%; in the assay with RIPK4 it was 19%; in the assay on RIPK5 it was 5%; in the assay on ROCK1 it was 14%; in the assay on ROCK2, 2%; in the assay on ROS1, 0%. In addition, the “%Inh” value was 7% in assay [1]; 0% in [2]; 41% in [3]; 25% in assay [4]; 25% in assay [5]; 0% in [6]. The “%Inh” value was 10% in [7]; 0% in assay [8]; 7% in assay [9]; 0% in assay [10]; 0% in assay [11]; 36% in assay [12]. Further, the “%Inh” value in the assay with S6K1 and with SBK1 was 8% throughout.
On to `COc1ccc(-c2coc3ccc(-c4nnc(SCc5cccc(C#N)c5)o4)cc23)cc1`, for which the “%Inh” value is given as 12% in the assay on RIPK2; 16% in the assay on RIPK4; 12% with RIPK5; 0% in the assay with ROCK1; 24% in the assay on ROCK2; 18% in the assay on ROS1. The “%Inh” value in assay [1] is 0%; in assay [2], 13%; in [3], 29%; in assay [4], 0%; in [5], 16%; in assay [6] it was 24%. For the same compound, the “%Inh” value is 9% in assay [7]; 0% in assay [8]; 16% in assay [9]; 18% in assay [10]; 26% in assay [11]; 24% in assay [12]. Further, the figures for the “%Inh” value in the assay on S6K1 and in the assay on SBK1 were 2% and 0%, respectively.
With `Cl.c1ccc(Cn2cnc3cc(Nc4ncnc5ccccc45)ccc32)cc1` [GW272142], the “%Inh” value in the assay with RIPK2 worked out at 0%; in the assay on RIPK4, 12%; with RIPK5, 5%; in the assay with ROCK1 it was 4%; with ROCK2, 2%; in the assay with ROS1, 6%. Besides, the “%Inh” value in [1] came out at 6%; in assay [2] it was 0%; in assay [3], 0%; in assay [4] it was 7%; in assay [5], 0%; in assay [6] it was 0%. Also, the “%Inh” value in [7] came out at 0%; in [8] it was 0%; in assay [9], 0%; in [10], 6%; in assay [11], 0%; in assay [12], 5%. Moreover, the “%Inh” value with S6K1 was determined as 0%; in the assay with SBK1, 1%.
Turning to `Cc1nnc(-c2ccc(C)c(-c3ccc(C(=O)O)cc3)c2)o1` [GW608005], the “%Inh” value turned out to be 0% in the assay with RIPK2; 9% with RIPK4; 0% with RIPK5; 0% with ROCK1; 0% in the assay with ROCK2; 0% in the assay on ROS1. Besides, the “%Inh” value in assay [1] was 0%; in assay [2] it was 0%; in assay [3] it was 9%; in assay [4] it was 0%; in [5] it was 2%; in assay [6] it was 2%. Further, the “%Inh” value in [7] is 0%; in assay [8] it was 2%; in assay [9] it was 3%; in assay [10], 0%; in assay [11], 0%; in [12] it was 2%. Further, the “%Inh” value in the assay with S6K1 is 10%; in the assay with SBK1, 4%.
